# Source: PubChem (Johns Hopkins Ion Channel Center)
# The list is not random: actives were taken first. Their share in the collection is about 1.6%.
# KCNQ2 enhance: KCNQ2 (rat) channel potentiation | 310,000 tested, 0.54% active | CHO-K1 KCNQ2, FluxOR thallium flux fluorescence; hits give high values | B-score at 10 µM;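 active = fluorescence ratio B-score at least 3 SD of library B-scores, with initial fluorescence B-score within 3 of them, cut at about 5.3 in these data; same plate scores as AID 2156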;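 also: B-score of peak minus minimum over baseline fluorescence ratio after K+ and Tl+ stimulus; positive B-score means potentiation of KCNQ2 with more thallium influx and brighter signal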
# KCNQ2 inh: blocks the rat KCNQ2 potassium channel; O88943; CHO-K1 KCNQ2, FluxOR thallium flux, 20 min; hits give low values; B-score at 10 µM; 310,000 tested, 1.1% active; AID 2156;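 active = fluorescence ratio B-score at most minus 3 library SDs, with starting brightness B-score within 2 library SDs, cut at about -5.5 in these data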
# An asterisk follows results filed as active; i = inactive; . = not tested or not shown.
SMILES,KCNQ2 enhance,KCNQ2 inh
CNC(=O)COC(=O)c1cc(-c2ccco2)nc2ccccc12,.,i
CCOc1ccc(CN(C)C(=O)CNC(=O)c2ccccc2)cc1,.,i
Cc1cc(=O)nc2c3ccccc3n(CC(=O)NC(C)c3ccc4c(c3)OCCO4)n12 (stereo not given),.,i
Cc1cc(-c2nn(-c3ccccc3F)cc2CNCCc2cnc[nH]2)c(C)s1,.,i
N#Cc1cc([N+](=O)[O-])cnc1NCC(O)CO (stereo not given),1.16,i
CC1=NN(C(=O)c2csc(C)c2)C(O)(C(F)(F)F)C1 (stereo not given),2.91,i
CC(=O)Nc1cccc(NC(=O)COc2ccc3c(c2)OCO3)c1,1.65,i
CCN(CC(=O)NC(=O)NC1CCCCC1)Cc1ccccc1,.,i
CC1(C)c2[nH]c3ccccc3c2C[C@@H]2C(=O)N(c3ccc(F)cc3F)C(=O)N21,1.9,i
O=C(NNC(=O)c1cc(-c2cccc(Br)c2)nc2ccccc12)c1csc(N2CCOCC2)n1,.,i
COc1ccccc1N1CCN(C2CCCN(C(=O)CCc3c(C)noc3C)C2)CC1 (stereo not given),0.06,i
COc1cc(OC)c(N(C)C(=O)c2cc3c(s2)-c2ccccc2S(=O)(=O)C3)cc1Cl,.,i
Cn1nc(C(F)(F)F)c(/C=N/OC(=O)c2ccccc2)c1Sc1ccc(Cl)cc1,-5.69,-5.69*
CC1(C)CC(=O)C(=Cc2cn(CCC#N)nc2-c2ccc(F)cc2)C(=O)C1,6.51*,i
Cc1cc(C)c(NC(=O)Nc2ccccc2)c(Cl)c1,5.29*,i
Cc1c(C(=O)N(C)Cc2cccc(F)c2)oc2c(Cl)cccc12,-7.65,-7.65*
CCOC(=O)Cn1nnc2c(sc3nc4c(c(-c5ccc(Cl)cc5)c32)CCC4)c1=O,-6.73,-6.73*
Cc1ccc(N2C(=O)N(CC(=O)Nc3ccc(F)c(F)c3)C(=O)C2C)cc1 (stereo not given),0.82,i
COc1ccc(CCNC(=O)C2CC3Cn4c(nc5ccccc54)C3N2c2ccccc2)cc1 (stereo not given),0.12,i
CCN(C(=O)COC(=O)c1ccc2[nH]c3c(c2c1)CCCC3)C1CCS(=O)(=O)C1 (stereo not given),0.16,i
COc1cccc(-c2noc(C3CCCN(S(=O)(=O)c4cccc(Cl)c4C)C3)n2)c1 (stereo not given),-5.96,-5.96*
CCn1c(-c2ccccc2)csc1=Nc1ccc(O)cc1,.,i
CCOC(=O)C(Cc1ccccc1)(Cc1ccccc1)C(C)=O,-6.44,-6.44*
CC(=O)Nc1ccc(NC(=O)C2CCN(C(=O)NC3CCCCC3)CC2)cc1,0.33,i
O=C(CN1CCCCCC1)Nc1ccc(Oc2ccccc2)cc1,9.03*,i
SMILES,KCNQ2 enhance,KCNQ2 inh
C=CCNC(=O)C1CCN(S(=O)(=O)c2ccc3ccccc3c2)CC1,0.06,i
Cc1cc(C(F)(F)F)nc(SCC(=O)Nc2ccccc2)n1,0.13,i
COc1ccc(Cl)cc1/C=N/NC(=O)c1c(-c2ccccc2)noc1C,-6.17,-6.17*
COc1ccccc1OCC(=O)N(Cc1nc(-c2ccccc2)no1)C(C)C,0.76,i
CC(C)C1OC2c3cccc4cccc(c34)C2N1c1ccccc1 (stereo not given),-5.73,-5.73*
COc1cccc(C(=O)Nn2c(-c3cccs3)nc3ccccc3c2=O)c1OC,-6.36,-6.36*
NC(=O)C1CCN(C(=O)c2ccc(OCC(=O)Nc3cccc(C(F)(F)F)c3)cc2)CC1,.,i
COC(=O)c1cc(S(=O)(=O)N2CCN(c3ccc(C(C)=O)cc3)CC2)cn1C,.,i
CCOC(=O)c1cc(CC)sc1NC(=O)COC(=O)c1ccccn1,0.22,i
Cc1nc(N2CCN(c3ccccn3)CC2)c2c(C)c(C(=O)Nc3c(F)cc(F)cc3Br)sc2n1,.,i
CC(C)CN(C(=O)COC(=O)Cc1cccc2ccccc12)c1c(N)n(Cc2ccccc2)c(=O)[nH]c1=O,.,i
Cc1cccc(CN2CCN(C(c3ccccc3)c3ccc(Cl)cc3)CC2)c1 (stereo not given),-5.94,-5.94*
CCCN(CCC)S(=O)(=O)c1cc2c3c(c1)CCN3C(=O)CC2,.,i
Cc1onc(-c2c(Cl)cccc2Cl)c1C(=O)N1CCOCC1,0.75,i
COc1cc2c(cc1OC)C(c1ccc(-c3cc(Cl)ccc3Cl)o1)=NCC2,.,i
CCN1CCN(CCNC(=O)c2ccc3c(c2)N(Cc2ccc(F)cc2)C(=O)/C(=C/c2ccccc2)S3)CC1,-6.48,-6.48*
O=C(c1cc(Cl)ccc1Cl)N1CCN(c2ccccn2)CC1,.,i
COc1ccc(S(=O)(=O)NCCc2nnc3ccc(SCc4cccnc4)nn23)cc1,1.32,i
CCOC(=O)c1ccccc1NC(=O)CSc1nnc(COc2ccccc2C)n1C,-7.1,-7.1*
C=CCN1C(=O)[C@@H]2Cc3c([nH]c4ccccc34)C(c3cc(OC)c(OC)c(OC)c3)N2C1=S (stereo not given in full),-6.12,-6.12*
